Assay outcomes: PubChem, Sanford-Burnham Center for Chemical Genomics
The list is not random: actives were taken first. Their share in the collection is about 1.5%.
NadD block = inhibitors of Staphylococcus aureus NadD. purified NadD enzyme, colorimetric absorbance read-out. inhibition, % at 20 µM. 0.78% of 360,000 active. AID 602399; in the data active means inhibition above about 26%
GC-B act = GC-B (human) receptor activation; HEK293-GC-B cells, CNP EC30, cGMP TR-FRET; 0% at EC30 CNP, 100% saturating CNP; activation, % at 10 µM; 0.11% of 370,000 active; AID 1920062;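 active means activation at 10 µM reaching about 35% in either raw or pattern-adjusted values, limit read from the data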
Neddyl block = inhibitors of human cullin neddylation | P61081+Q13564 | TR-FRET cullin neddylation, biochemical | inhibition, % at 25 µM | 0.58% of 360,000 active; in the data active means inhibition above about 36%
Target sequence (P61081 whole entry, looked up): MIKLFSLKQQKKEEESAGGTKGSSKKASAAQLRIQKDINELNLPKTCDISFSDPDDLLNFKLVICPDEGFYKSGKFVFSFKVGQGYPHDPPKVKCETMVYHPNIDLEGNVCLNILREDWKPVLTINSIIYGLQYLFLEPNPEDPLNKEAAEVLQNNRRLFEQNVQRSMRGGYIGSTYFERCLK
Target sequence (Q13564 whole entry, looked up): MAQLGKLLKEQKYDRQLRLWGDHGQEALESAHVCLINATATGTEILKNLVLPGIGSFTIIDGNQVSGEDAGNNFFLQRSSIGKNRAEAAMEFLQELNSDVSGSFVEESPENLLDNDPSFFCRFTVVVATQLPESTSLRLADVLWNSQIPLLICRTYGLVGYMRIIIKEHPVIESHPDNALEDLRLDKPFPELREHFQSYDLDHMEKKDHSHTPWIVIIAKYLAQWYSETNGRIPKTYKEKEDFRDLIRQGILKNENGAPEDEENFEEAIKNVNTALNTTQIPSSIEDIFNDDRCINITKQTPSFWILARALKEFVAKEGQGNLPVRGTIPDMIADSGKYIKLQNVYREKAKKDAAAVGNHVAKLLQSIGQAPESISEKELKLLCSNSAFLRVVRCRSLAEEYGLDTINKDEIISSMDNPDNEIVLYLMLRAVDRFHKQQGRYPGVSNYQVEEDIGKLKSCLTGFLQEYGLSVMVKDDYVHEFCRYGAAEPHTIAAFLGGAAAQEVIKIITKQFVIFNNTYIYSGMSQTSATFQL
NPR1 activator = GC-A (human) enzyme activation; P16066; HEK293 GC-A cells, cGMP TR-FRET, EC30 ANP; 0% at EC30 ANP, 100% saturating ANP; activation, % at 10 µM; 0.14% of 370,000 active; AID 1671463; in the data active means activation above about 40%
Neddyl conf = cullin neddylation inhibition, confirmation. calls only at 25 µM. 13% of 1,800 active. TR-FRET cullin neddylation biochemical assay. shares compounds with Neddyl block; in the data active means inhibition above about 40%;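 further: neddylation substrate is the cullin 1 ring ligase complex with SKP2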
* = called active by the depositor.

Results for COC(=O)c1cc2c(c3c4cc(OC)ccc4n(S(=O)(=O)c4ccc(OC)cc4)c13)C(=O)N(Cc1ccco1)C2 ?
GC-B act: -9; NPR1 activator: -5

How did COc1ccc2oc3cc(C)[n+]([O-])c(-c4ccc(Cl)cc4)c3c2c1 do in these assays?
NadD block: 8; GC-B act: -15; Neddyl block: 42*; NPR1 activator: -17; Neddyl conf: inactive

What do the screens show for `CC(C)(C)c1ccc(OCC(=O)N/N=C/c2ccc(N3CCOCC3)cc2)cc1`?
NadD block: -1; GC-B act: -1; Neddyl block: 54*; NPR1 activator: 0; Neddyl conf: inactive

What do the screens show for `COc1cc(/C=C/C(=O)OC(C)C(=O)NC2CCCCC2C)cc(Cl)c1OC` (configuration not stated)?
NadD block: -7; GC-B act: -3; Neddyl block: 40*; NPR1 activator: -4; Neddyl conf: inactive

Results for NC(=S)NNc1ccnc2cc(Cl)ccc12 ?
NadD block: -3; GC-B act: -10; Neddyl block: -15; NPR1 activator: -6

What do the screens show for `COc1cc(C(=O)NC2CCN(C)CC2)ccc1Nc1ncc2c(n1)N(CCc1ccccc1)CCC(=O)N2C`?
NadD block: -6; GC-B act: 7; Neddyl block: 39*; NPR1 activator: 7; Neddyl conf: inactive

How did CC(C)(C)OC(=O)N1CCC(c2cc(=O)n3[nH]cc(C(=O)Nc4ccc(F)c(Cl)c4)c3n2)CC1 do in these assays?
NadD block: 22; GC-B act: -9; Neddyl block: 25; NPR1 activator: -2

What do the screens show for `COc1cc2oc(=O)cc(CN3CCN(C(C)=O)CC3)c2cc1Cl`?
NadD block: -2; GC-B act: -1; Neddyl block: -3; NPR1 activator: 1

How did O=c1c2sc3nc(N4CCOCC4)c4c(c3c2ncn1-c1ccccc1)CCCC4 do in these assays?
NadD block: 0; GC-B act: 16; Neddyl block: -338; NPR1 activator: 12

Results for CC1(C)CC(=O)C2=C(C1)OC(N)=C(C#N)C2c1cc2c(cc1[N+](=O)[O-])OCO2 (configuration not stated) ?
NadD block: -2; GC-B act: -8; Neddyl block: 39*; NPR1 activator: -15; Neddyl conf: inactive

Results for COc1ccc(CCNC(=O)c2cc3c(=O)n4ccccc4nc3n(CCN3CCOCC3)c2=N)cc1 ?
NadD block: -5; GC-B act: -3; Neddyl block: 40*; NPR1 activator: 6; Neddyl conf: inactive

What do the screens show for `CC(C)CN1C(=O)C[C@]2(C(=O)N(C)c3ccc(NS(=O)(=O)C4CCCCC4)cc32)C1c1ccccc1` (some centres not stated)?
GC-B act: -4; NPR1 activator: 0

Results for N#Cc1ccc(-c2ccc(OCC(=O)Nc3cccnc3)cc2)cc1 ?
NadD block: 3; GC-B act: -1; Neddyl block: 38*; NPR1 activator: 9; Neddyl conf: inactive

What do the screens show for `COc1ccc(/C=C2/CN(Cc3ccc(OC)cc3OC)C3=NC(c4ccc5ccccc5c4)CC(=O)N32)cc1` (configuration not stated)?
GC-B act: -5; NPR1 activator: -4

What do the screens show for `COc1ccc(/C=C2/SC(=S)N(NS(=O)(=O)c3ccccc3)C2=O)cc1`?
NadD block: 14; GC-B act: -8; Neddyl block: -40; NPR1 activator: -8

Results for O=c1c(-c2ccccc2)nc2ccccc2n1C(c1ccccn1)c1nc2ccccc2[nH]1 (configuration not stated) ?
GC-B act: -3; Neddyl block: 41*; NPR1 activator: -4; Neddyl conf: inactive

Results for O=C(Nc1ccc(F)cc1)OC1CC2CC1[C@H]1CCCCN1[C@H]2Cc1ccccc1 (some centres not stated) ?
GC-B act: -5; NPR1 activator: -7

What do the screens show for `COCCn1nnnc1C(c1cc2cc(OC)c(OC)cc2[nH]c1=O)N1CCN(c2ccc(O)cc2)CC1` (configuration not stated)?
NadD block: 6; GC-B act: 7; Neddyl block: 42*; NPR1 activator: 3; Neddyl conf: inactive

What do the screens show for `CCSc1nnc(NC(=O)c2cccc(S(=O)(=O)N(C)c3ccc(C)cc3)c2)s1`?
NadD block: 10; GC-B act: 2; Neddyl block: 44*; NPR1 activator: -1; Neddyl conf: inactive

How did CCN(CC)C(=O)CC[C@H]1CC[C@]2(CCCN(C(=O)c3cccnc3)C2)O1 do in these assays?
GC-B act: -6; NPR1 activator: 8

Results for CCC(C)NC(=O)c1c(N)n(/N=C/c2ccccn2)c2nc3ccccc3nc12 (configuration not stated) ?
NadD block: 0; GC-B act: -2; Neddyl block: 46*; NPR1 activator: 3; Neddyl conf: inactive

What do the screens show for `OCCN=C1CCCc2c1[nH]c1ccc(Cl)cc21`?
NadD block: -8; GC-B act: 8; Neddyl block: 33; NPR1 activator: 10

What do the screens show for `CC(C)N1CCCCC(NC(=O)c2ccccc2)C1=O` (configuration not stated)?
GC-B act: 5; NPR1 activator: 3

How did C[C@@H]1CC[C@]2(C(=O)O)CC[C@]3(C)C(=CCC4[C@]56CC[C@@](O)(OC5)C(C)(C)C6CC[C@]43C)C2[C@H]1C (some centres not stated) do in these assays?
NadD block: 5; Neddyl block: 8

Results for COCCn1c(=N)c(S(=O)(=O)c2ccc(F)cc2)cc2c(=O)n3ccccc3nc21 ?
NadD block: -1; GC-B act: 3; Neddyl block: 55*; NPR1 activator: 6; Neddyl conf: inactive

How did Cc1cc(/C=C2\C(=N)N3C(SCc4ccccc4)=NSC3=NC2=O)c(C)n1Cc1ccccc1 do in these assays?
NadD block: 31*; GC-B act: 1; Neddyl block: -9; NPR1 activator: -4

What do the screens show for `COc1c(C(CC(C)C)OC(C)=O)ccc2c1C(=O)OCc1cc(C)cc(O)c1O2` (configuration not stated)?
NadD block: -4; GC-B act: -1; Neddyl block: 0; NPR1 activator: 0

What do the screens show for `CC1(C)Cc2c(sc(NC(=O)c3ccc4c(c3)OCCO4)c2C(N)=O)C(C)(C)N1`?
NadD block: -6; GC-B act: -7; Neddyl block: 40*; NPR1 activator: -3; Neddyl conf: inactive

What do the screens show for `Cc1cccc(C)c1NC(=O)c1ccc(OCc2c(C)noc2C)cc1`?
NadD block: -5; GC-B act: 0; Neddyl block: 50*; NPR1 activator: 1; Neddyl conf: inactive

How did O=C(CN1c2cccc3cccc(c23)S1(=O)=O)Nc1ccc(F)c(F)c1F do in these assays?
NadD block: -2; GC-B act: 1; Neddyl block: 42*; NPR1 activator: -5; Neddyl conf: inactive

What do the screens show for `O=C1OC(c2ccccc2)=N/C1=C\C=C\c1ccco1`?
NadD block: 0; GC-B act: 3; Neddyl block: 45*; NPR1 activator: 15; Neddyl conf: inactive

Results for O=C(COc1ccc(Cl)cc1)N1N=C(c2cccs2)CC1c1ccco1 (configuration not stated) ?
NadD block: -10; GC-B act: -1; Neddyl block: 6; NPR1 activator: 1

What do the screens show for `COc1ccc(C2NC(=O)c3ccccc3O2)c(OC)c1OC` (configuration not stated)?
NadD block: -2; GC-B act: 3; Neddyl block: 45*; NPR1 activator: 0; Neddyl conf: inactive

How did CC(=O)CC[C@H]1CC[C@]2(CCCN(C(=O)C3CCCCC3)C2)O1 do in these assays?
GC-B act: 4; NPR1 activator: 2
